Source: PubChem (National Center for Advancing Translational Sciences (NCATS))
The list is not random: actives were taken first. Their share in the collection is about 3.1%.
PLK1 PBD inh: qHTS for Inhibitors of PLK1-PDB (polo-like kinase 1 - polo-box domain): Primary Screen; AID 720504, 2013; Plk1 PBD binding of FITC phosphopeptide, fluorescence polarization; Potency, µM, without a hit: max response, negative = inhibition, hits mostly inhibitors; hit rate 2.8% among 360,000; further: potency means the concentration at half of the fitted maximal effect; series mostly up to about 57 µM; nearly all actives have a fitted effect of over 65% in size
Target sequence (P53350 whole entry, looked up, the tested form may be a part): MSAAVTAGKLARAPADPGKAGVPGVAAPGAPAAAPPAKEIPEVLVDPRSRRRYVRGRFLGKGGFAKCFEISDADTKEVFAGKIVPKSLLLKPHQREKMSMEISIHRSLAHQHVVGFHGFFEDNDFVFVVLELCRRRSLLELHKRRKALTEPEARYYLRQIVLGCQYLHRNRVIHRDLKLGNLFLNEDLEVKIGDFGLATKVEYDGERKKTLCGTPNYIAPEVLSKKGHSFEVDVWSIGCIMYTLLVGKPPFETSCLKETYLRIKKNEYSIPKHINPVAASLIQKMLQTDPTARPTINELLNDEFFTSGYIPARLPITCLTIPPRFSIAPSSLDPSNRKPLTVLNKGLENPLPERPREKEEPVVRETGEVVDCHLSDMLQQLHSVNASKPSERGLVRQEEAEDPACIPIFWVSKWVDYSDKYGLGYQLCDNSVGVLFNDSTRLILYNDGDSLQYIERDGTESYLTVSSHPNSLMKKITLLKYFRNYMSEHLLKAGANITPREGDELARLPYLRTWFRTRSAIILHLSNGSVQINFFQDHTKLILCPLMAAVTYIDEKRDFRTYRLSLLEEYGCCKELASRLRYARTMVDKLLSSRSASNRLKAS
VDR inh: Inhibitors of the vitamin D receptor (VDR): qHTS; Vitamin D3 receptor (Homo sapiens), P11473; VDR-SRC2-3 peptide fluorescence polarization, 2 h; Potency, µM, without a hit: max response, negative = inhibition, hits mostly inhibitors; hit rate 0.93% among 400,000; AID 504847, 2011; further: potency means the concentration at half of the fitted maximal effect
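Reagent solutions, kept cold and dark, are dispensed first; compounds are then pinned in at 23 nl, plates briefly spun, and incubated 2 h at ambient temperature. Inhibition of VDR–SRC2-3 peptide binding is read by fluorescence polarization.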
GLS inhibitor: qHTS for Inhibitors of Glutaminase (GLS). GLS enzymatic activity, qHTS titration. Potency, µM (series often up to 45.5 µM), for inactives: at the top dose activity change, negative = inhibition, actives largely listed as inhibitors. hit rate 0.21% among 410,000. AID 624170, 2012; further: potency means the concentration at half of the fitted maximal effect
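Assay buffer: 45 mM KH2PO4 pH 8.2, 0.02% Tween-20. hKGA acts on L-glutamine (1 mM solution added); product glutamate is reported by an oxidase/peroxidase Amplex Red coupling, with fluorescence taken at baseline and 30 min.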
KAT2A inh: qHTS Assay for Inhibitors of GCN5L2; Histone acetyltransferase KAT2A (Homo sapiens), Q92830; GCN5L2 HAT assay, ThioGlo1 CoA-SH fluorescence; Potency, µM (series often up to 58.9 µM), without a hit: top-dose activity change, negative = inhibition, actives largely listed as inhibitors; hit rate 0.21% among 390,000; further: potency means the concentration at half of the fitted maximal effect
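GCN5L2 (20 nM) in 50mM HEPES pH 7.5, 0.1mM EDTA, 0.01% Tween-20 preincubated 15 min with compounds at room temperature. Reaction started with H3(1-25) 75uM, acetyl-CoA 70uM, ThioGlo1 50uM; CoA-thiol fluorescence (Ex340/Em540) read at 0 and 20 min.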
PI4K2A inh: qHTS for small molecular inhibitors of PI4K2A. Phosphatidylinositol 4-kinase type 2-alpha (Homo sapiens), Q9BTU6. purified PI4K2A, ADP-Glo luminescence, 1 h; hits give low values. activity change, negative = inhibition, % at 76.9 µM. hit rate 0.13% among 420,000; in the data active means activity change below about -50%; inconclusive means mostly about -30% to -49%;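 further: -100% = wells without enzyme as full effect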
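In this quantitative HTS, ADP production by PI4K2A was quantified luminescently after 1 h at ambient temperature; 100 microM adenosine served as plate-quality control.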
* marks the source's active call; other numbers are inactive results; ? = inconclusive; / = no result given; ! = not active in a repeat. Unless noted, the call rests on the fitted dose curve; in most records, active means well fitted curve in the direction sought with a large enough effect; inconclusive means small, poorly fitted or top-dose-only effect, or another doubt; inactive means no such curve, though single readings can be large; an effect the other way counts as inactive or inconclusive. Unless noted, on the % scale 0 is the no-effect control and ±100 the full control effect.

SMILES | PLK1 PBD inh | VDR inh | GLS inhibitor | KAT2A inh | PI4K2A inh
COC(=O)Oc1nsnc1N1CCOCC1 | 2.67µM* | -90.7% | -22.4% | -21.6% | 0.3
O=C(OCCN1C(=O)c2cccc3c(N4CCOCC4)ccc(c23)C1=O)c1ccccc1Cl | ? | 8.4% | -1.2% | ? | 4.3
C=C(C)Cn1c(=O)c2c(nc3n2CCN3c2cc(C)cc(C)c2)n(C)c1=O | / | 3.3% | -6.0% | -13.5% | 10.1
CS(=O)(=O)N[C@@H]1C[C@@H]2O[C@@H](CO)CC[C@@H]2O[C@@H]1CCc1ccc(-c2ccccc2F)cc1 | / | / | / | / | -6.4
CCc1ccc(OC(C)c2nc(-c3ccc(-n4cccc4)cc3)no2)cc1 (stereo unspecified) | / | -10.8% | -10.8% | -0.6% | -9.4
CCc1nnc2n1N=C(c1ccc(Br)cc1)CS2 | -13.1% | 3.2% | -1.3% | 11.7% | 7.5
O=C(Nc1cc(S(=O)(=O)Nc2ccc(Cl)cc2)ccc1N1CCCCC1)c1ccc(F)cc1Cl | 9.47µM* | -7.3% | -2.9% | -16.7% | -4.6
c1ccc(Sc2ncccn2)nc1 | 26.7µM* | -9.9% | -2.0% | -0.4% | -5.7
Cc1ccc(NC(=O)Cn2c(=O)n(Cc3nc(-c4ccccc4)no3)c(=O)c3cc4c(cc32)OCO4)cc1F | / | -4.9% | 0.7% | -3.1% | 3.7
O=C(NCc1cccc(F)c1)C1=Cc2cc(Br)ccc2OC1 | / | 5.0% | 3.0% | -1.0% | -0.9
O=C(Nc1ccccn1)C(=O)Nc1ccccn1 | -5.4% | -11.1% | 1.9% | -3.9% | -12.5
CCC(=O)/C=C1/Sc2ccc(OC)cc2N1CC | ? | 0.0% | 9.2% | -10.9% | -2.0
CCc1ccc2c(c1)C(NC(C)=O)C(=O)N2CCN1CCOCC1 (stereo unspecified) | -6.1% | ? | 5.01µM* | 0.9% | -6.2
Cc1ccc(S(=O)(=O)N2[C@@H](c3cccc(Cl)c3)C(C(=O)O)=CC[C@H]2c2cccc(Cl)c2)cc1 | 26.7µM* | -18.3% | 19.2% | -0.2% | -4.0
COc1ccc(CCNC(=O)CSc2ccccc2)cc1OC | -1.3% | -5.7% | 7.6% | -6.2% | 2.0
O=C1c2ccccc2C(=O)N1CCCCCCc1ccccc1 | -2.7% | -8.9% | -9.9% | -5.0% | 3.9
Cc1ccc(-n2cnc3cc(NCc4cccs4)ccc32)cc1 | -10.1% | -6.9% | 7.5% | -6.3% | -6.9
Cc1noc(C)c1-c1nccc(NCCN2CCOCC2)n1 | / | -6.4% | / | -1.8% | /
Cc1cc(NC(=O)CSc2cn(CCNC(=O)c3ccccc3)c3ccccc23)no1 | ? | -10.2% | 8.91µM* | -1.0% | -15.1
CC(=O)Nc1nc(C)c(-c2csc(Nc3ccc(O)cc3)n2)s1 | -29.5% | 89.1µM* | 7.6% | 0.3% | -1.3
COc1ccc(C2=CC3=C(Br)C(=O)C(C)(OC(=O)c4cccs4)C(=O)C3=CO2)cc1 (stereo unspecified) | 8.44µM* | -28.0% | 1.4% | / | -2.0
